Bioassay records from PubChem BioAssay.
Sampled rows, rich in hits. Any-hit rate of the full collection: about 19%.
DT40 TDP1 CPT: growth inhibition of DT40 Tdp1-/-;hTDP1 cells with camptothecin (screen for TDP1 inhibitors). 12% of 420,000 active. Potency, µM (top dose mostly 46.2 µM), for the others: at the top dose activity change, negative = growth inhibition, most hits filed as inhibitors. chicken DT40 Tdp1-/-;hTDP1 cells + 20 nM CPT, ATP luminescence, 48 h; further: nearly all actives have a fitted effect of over 55% in size
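Chicken DT40 Tdp1-/- cells complemented with human TDP1, 400 cells/well, exposed to compounds plus 20 nM camptothecin for at least 48 h at 37 C; viability read as ATP content by CellTiter-Glo luminescence.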
TDP1 cell noCPT: qHTS for Inhibitors of human tyrosyl-DNA phosphodiesterase 1 (TDP1): qHTS in cells in absence of CPT. DT40 Tdp1-/- hTDP1 cells, no CPT, ATP luminescence, 48 h. Potency, µM (doses to about 46.2 µM), inactives show at the highest dose activity change, negative = growth inhibition, usual class: inhibitors. 15% of 420,000 active; further: nearly all actives have a fitted effect of over 55% in size
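Growth of hTDP1-complemented DT40 Tdp1-knockout cells is measured by ATP luminescence after at least 48 hr compound exposure at 37 °C, with DMSO substituting for the 20 nM CPT used in the parallel screen.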
RORgamma inh: inhibitors of mouse ROR gamma transcriptional activity; 5.4% of 310,000 active; Potency, µM (top dose mostly 53.6 µM), for inactives: top-dose activity change, negative = inhibition, most hits filed as inhibitors; AID 2551; Drosophila S2 Gal4-RORgamma UAS-luciferase reporter, 20 h; further: nearly all actives have a fitted effect of over 60% in size
Target sequence (P51450 whole entry, looked up, the tested form may be a part): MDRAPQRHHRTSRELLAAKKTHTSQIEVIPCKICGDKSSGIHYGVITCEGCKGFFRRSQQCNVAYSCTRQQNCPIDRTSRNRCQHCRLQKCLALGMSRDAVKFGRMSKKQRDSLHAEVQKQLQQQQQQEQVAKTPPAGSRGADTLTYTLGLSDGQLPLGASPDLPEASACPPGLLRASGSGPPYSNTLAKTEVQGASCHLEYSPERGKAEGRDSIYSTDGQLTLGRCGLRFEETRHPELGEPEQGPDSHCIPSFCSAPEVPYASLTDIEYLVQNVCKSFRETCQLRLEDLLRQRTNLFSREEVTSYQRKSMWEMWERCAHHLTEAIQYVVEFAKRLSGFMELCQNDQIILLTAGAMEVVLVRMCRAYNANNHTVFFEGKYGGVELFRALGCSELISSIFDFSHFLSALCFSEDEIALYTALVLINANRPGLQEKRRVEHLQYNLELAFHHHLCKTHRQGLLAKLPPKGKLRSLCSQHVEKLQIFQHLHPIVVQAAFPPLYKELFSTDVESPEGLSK
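Compounds are pin-transferred onto Drosophila Schneider cells expressing a copper-inducible Gal4–ROR gamma transactivation domain fusion. After 1 hr, copper sulfate is added to 700 uM final; luciferase is read 20 hr later.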
Gal4-VP16 FLuc: Gal4-VP16 reporter inhibition counter-screen; AID 2546; 3.5% of 310,000 active; Drosophila S2 Gal4-VP16 UAS-luciferase, luminescence, 20 h; Potency, µM (titrated, usually from 53.6 µM), for inactives: at the top dose activity, negative = inhibition, actives largely listed as inhibitors;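 further: Gal4-VP16 expression switched on by copper sulfate through the metallothionein promoter; nearly all actives have a fitted effect of over 50% in size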
TDP1 inh: blocks human tyrosyl-DNA phosphodiesterase 1; Q9NUW8; recombinant TDP1, AlphaScreen DNA substrate cleavage; Potency, µM (series often up to 130 µM), for inactives: at the top dose activity change, negative = inhibition, hits mostly inhibitors; 0.28% of 350,000 active; further: nearly all actives have a fitted effect of over 40% in size
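Recombinant human Tdp1 (E. coli-expressed, 1 nM final) preincubated with compounds 15 min at room temperature, then 5'-biotin/3'-phosphotyrosine-FITC DNA substrate (15 nM final) added for 5 min. AlphaScreen beads (10 ug/ml final) added 10 min; cleavage lowers signal.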
An asterisk follows results filed as active; ? = inconclusive; . = not tested or not shown; [ ] = dose if it differs, or a comment. The call rests on the fitted dose curve; in most records, active means well fitted curve in the direction sought with a large enough effect; inconclusive means small, poorly fitted or top-dose-only effect, or another doubt; inactive means no such curve, though single readings can be large; an effect the other way counts as inactive or inconclusive. On the % scale 0 is the no-effect control and ±100 the full control effect; potency means the concentration at half of the fitted maximal effect.

SMILES	DT40 TDP1 CPT	TDP1 cell noCPT	RORgamma inh	Gal4-VP16 FLuc	TDP1 inh
FCc1nc2nc(Cl)c(Cl)nc2[nH]1	-15%	?	.	.	.
CCCCNC(=O)CSc1nc2ccccc2n1S(=O)(=O)c1ccc(Cl)cc1	-18%	-7%	31%	-6%	3%
CCCCNc1nc2sc3c(c2c(=O)n1-c1cccc(Cl)c1)CCN(C)C3	21µM*	16µM*	-5%	1%	.
CCCN1C(=O)c2[nH]nc(-c3ccc(OC)cc3)c2C1c1ccccn1 (configuration not stated)	?	26µM*	.	.	2%
CCCCCCn1c(C(C)O)nc2ccccc21 (configuration not stated)	?	?	-19%	6%	0%
C#CCN1C(=O)C2C(C(=O)NC)C3C=CC2(O3)C1C(=O)NCc1ccc(OC)cc1 (configuration not stated)	-11%	0%	-12%	1%	-2%
Cc1c(C)n(CCCN(C)C)c2ncnc(Nc3ccc(F)cc3)c12	-7%	-3%	20%	-4%	.
CCc1nc(SCc2cc(=O)c3cc(C)ccc3[nH]2)n[nH]1	6%	-26%	.	.	8%
O=C1C(Nc2ccccc2)=CC(=O)c2ncccc21	1µM*	1.1µM*	3.2µM*	4.5µM*	16%
O=C(N/N=C\c1ccc(CN(Cc2ccc(Cl)cc2)S(=O)(=O)c2ccccc2)o1)C(=O)Nc1ccc(F)cc1	?	15µM*	54%	1%	6%
COc1ccc(-n2c(C(C)n3nc(C)c([N+](=O)[O-])c3C)n[nH]c2=S)cc1 (configuration not stated)	-6%	-1%	5%	-16%	0%
COc1ccc(-c2ccc(NS(=O)(=O)c3ccccc3)cc2)nn1	?	15µM*	.	.	-3%
C[C@H](CO)N1C[C@H](C)[C@@H](CN(C)Cc2ccc(-c3ccccc3)cc2)Oc2c(NC(=O)Cc3ccccc3)cccc2C1=O	?	23µM*	.	.	6%
CCNC(=O)N1C(CC(=O)OCC)C(=O)NC2CCCCC21 (configuration not stated)	-3%	1%	-9%	-1%	4%
CCOC(=O)c1ccccc1NC(=O)CSc1ccc(-c2ccccn2)nn1	3.7µM*	?	-20%	-3%	2%
COc1ccc(-c2nc3c(-c4ccc(F)cc4)cnn3cc2C)cc1F	23µM*	15µM*	6%	1%	-8%
COc1ccc(/C=C/C(=O)CC(O)(c2ccccc2)C(F)(F)F)cc1 (configuration not stated)	?	?	14µM*	?	5%
Cc1ccc(C(=S)NCS(=O)(=O)c2ccc(C)cc2)cc1	13µM*	13µM*	2.8µM*	8.9µM*	12%
CCOC(=O)N1CCN(Cc2nc3cc(NC(=O)CC(C)C)ccc3n2CC)CC1	15µM*	9.2µM*	-13%	-1%	.
Oc1ccc(C[C@@H]2CNCCN2CCc2cc(C(F)(F)F)cc(C(F)(F)F)c2)cc1	23µM*	?	.	.	-3%
CCCC(C)C(=O)Nc1nc(C)c(-c2csc(Nc3ccc(Cl)cc3)n2)s1 (configuration not stated)	?	26µM*	?	11µM*	10%
CS(=O)(=O)Nc1ccc(C(=O)NCc2ccc3c(c2)OCO3)cc1	?	-20%	-3%	-5%	9%
FC(F)(F)c1cc(CCN2C(=S)NC[C@@H]2CC2CCCCC2)cc(C(F)(F)F)c1	?	?	2.2µM*	6.3µM*	4%
O=C(O)c1sccc1SCc1ccc(Cl)c(Cl)c1	1%	-14%	11%	?	0%
O=C(NNc1ccc(C(F)(F)F)cc1[N+](=O)[O-])c1ccc(NS(=O)(=O)c2ccc(F)cc2)cc1	?	23µM*	?	?	9%
SMILES	DT40 TDP1 CPT	TDP1 cell noCPT	RORgamma inh	Gal4-VP16 FLuc	TDP1 inh
CCOC(=O)C1CCCN(S(=O)(=O)c2csc(C(N)=O)c2)C1 (configuration not stated)	?	15µM*	.	.	0%
CCOc1ccc(N(CC(=O)Nc2cccc(Cl)c2)S(=O)(=O)c2c(C)noc2C)cc1	13µM*	12µM*	16µM*	13µM*	-1%
COc1cccc(CN2CCC2(C)C(=O)NCc2cccc(C(F)(F)F)c2)c1OC (configuration not stated)	13µM*	13µM*	.	.	.
C[C@H](NS(=O)(=O)OCC(Cl)(Cl)Cl)C1CC1c1ccccc1 (some centres not stated)	-20%	-23%	-1%	-4%	.
CCOC(=O)CNC(=S)N(Cc1cccs1)C1CCCCC1	1%	3%	-7%	0%	1%
CCOc1ccc(-c2nc(SCC(=O)Nc3ccc4c(c3)OCO4)c(-c3ccc(F)cc3)[nH]2)cc1	-19%	?	.	.	2%
CCN1CCN(c2ccc(S(=O)(=O)N3CCOCC3)cc2NC(=O)/C=C/c2ccc([N+](=O)[O-])cc2)CC1	?	2.9µM*	.	.	.
Cc1ccc(C(=O)NNc2nc3ccccc3nc2C(F)(F)F)cc1	?	23µM*	?	-14%	1%
CCN(CC)CCCNC(=O)c1ccc2c(=O)n(CCc3ccccc3)c(=O)[nH]c2c1	-27%	?	.	.	-3%
O=S(=O)(c1ccccc1)c1ncc(C(F)(F)F)cc1O	7%	8%	?	1%	2%
O=S(=O)(Cc1ccccc1)N1CCN(c2nc(-c3cccs3)nc3ccccc23)CC1	?	13µM*	.	.	1%
CCCCNC(=S)NNC(=O)c1csc2ccccc12	?	26µM*	2%	-12%	7%
Clc1ccccc1OCCN1CCC(Cc2ccccc2)CC1	?	?	-27%	-13%	-1%
CSc1ncccc1C(=O)OCC(=O)NCCc1ccccc1	-13%	-2%	.	.	1%
CCO[C@@H]1OC(C(N)=O)=C[C@H](c2cn(C(C)=O)c3ccccc23)[C@H]1CCCO	10%	-10%	0%	-3%	-1%
O=C(NCC1CC1)C1(C(F)(F)F)CC(CCCO)CCCO1 (configuration not stated)	-4%	5%	21%	-2%	1%
C=CC[C@@H](Cc1ccc(F)cc1)C(=O)OC[C@@H]1CCCN1C(=O)[C@H](CC=C)CC(=O)NCCO	?	?	.	.	1%
Cc1ccc(/C=C2\C(=O)NC(=O)N2C)o1	-4%	5%	14%	5%	5%[56.1 µM]
CCCN(CCC)CCCNC(=O)C1CCN(S(=O)(=O)c2cccc3nsnc23)CC1	8%	6%	-12%	-6%	1%
Cc1ccc(Nc2c(-c3ccc(O)cc3)nc3cccc(C)n23)cc1	23µM*	?	.	.	8%
Cc1cccc(NC(=S)Nc2ccc(Oc3ccccc3)cc2)n1	?	?	9%	?	2%
CC(=O)Nc1c(C(=O)C2CC2)oc2ccccc12	-16%	-6%	-22%	1%	-8%
